Shown are actives, neighbours in structure and some others; about 5.7% of the full set was active somewhere.
HP1b binding inh: HTS for Inhibitors of HP1-beta Chromodomain Interactions with Methylated Histone Tails; Chromobox protein homolog 1 (Homo sapiens), P83916; AlphaScreen HP1-beta / biotin-H3K9me3 peptide binding; Potency, µM (doses to about 114 µM), without a hit: at the top dose activity change, negative = inhibition, usual class: inhibitors; 0.56% of 390,000 active; also: potency is read from the fitted curve at half-maximal effect; nearly all actives have a fitted effect of over 70% in size
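AlphaScreen: HP1-beta (50 nM) preformed 30 min with biotin-H3(1-18)K9me3 peptide (50 nM) in PBS pH 7.4, 0.01% Tween-20. Compound added for 30 min at RT, then streptavidin donor/nickel chelate acceptor beads (10 ug/mL) for 30 min.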
L3MBTL1 inh: qHTS Assay for the Inhibitors of L3MBTL1; Lethal(3)malignant brain tumor-like protein 1 (Homo sapiens), Q9Y468; AlphaScreen L3MBTL1–H3K9me1 peptide binding; Potency, µM (highest dose often 57.1 µM), inactives show at the top dose activity, negative = inhibition, most hits filed as inhibitors; 0.66% of 230,000 active; also: potency is read from the fitted curve at half-maximal effect; % is scaled to controls: 0 for no effect and ±100 for the full control effect; nearly all actives have a fitted effect of over 60% in size
Target sequence (Q9Y468 whole entry, looked up): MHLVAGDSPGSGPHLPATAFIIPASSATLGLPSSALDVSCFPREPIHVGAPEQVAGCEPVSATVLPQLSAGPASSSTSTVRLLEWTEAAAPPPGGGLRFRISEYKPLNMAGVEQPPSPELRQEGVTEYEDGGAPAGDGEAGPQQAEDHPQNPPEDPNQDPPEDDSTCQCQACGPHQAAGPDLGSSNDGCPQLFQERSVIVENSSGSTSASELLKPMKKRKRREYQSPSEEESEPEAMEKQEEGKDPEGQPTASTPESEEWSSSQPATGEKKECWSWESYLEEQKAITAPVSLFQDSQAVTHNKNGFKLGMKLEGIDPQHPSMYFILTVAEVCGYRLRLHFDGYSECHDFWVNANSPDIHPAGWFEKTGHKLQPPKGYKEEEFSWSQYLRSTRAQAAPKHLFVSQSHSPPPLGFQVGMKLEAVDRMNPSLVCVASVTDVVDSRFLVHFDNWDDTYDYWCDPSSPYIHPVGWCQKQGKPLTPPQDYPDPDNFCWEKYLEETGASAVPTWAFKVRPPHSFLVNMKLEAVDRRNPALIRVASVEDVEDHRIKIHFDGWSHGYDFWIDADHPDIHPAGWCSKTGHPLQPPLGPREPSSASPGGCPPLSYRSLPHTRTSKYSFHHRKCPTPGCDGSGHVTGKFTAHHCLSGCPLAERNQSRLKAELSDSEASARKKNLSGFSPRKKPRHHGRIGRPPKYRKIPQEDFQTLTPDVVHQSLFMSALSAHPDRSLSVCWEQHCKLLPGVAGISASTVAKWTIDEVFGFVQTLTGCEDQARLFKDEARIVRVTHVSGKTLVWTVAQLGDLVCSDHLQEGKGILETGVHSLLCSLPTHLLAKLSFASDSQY
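AlphaScreen assay: L3MBTL1 (50 nM final) was preincubated 30 min at room temperature with biotinylated H3(1-15)K9me1 peptide (75 nM final), then 30 min with library compounds; streptavidin donor and nickel chelate acceptor beads (10 ug/mL final) added, 30 min dark.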
JMJD2A Tudor inh: qHTS Assay for Inhibitors of JMJD2A-Tudor Domain; Lysine-specific demethylase 4A (Homo sapiens), O75164; AlphaScreen JMJD2A-Tudor / H3K4me3 peptide binding; Potency, µM (top dose mostly 114 µM), for inactives: at the highest dose activity change, negative = inhibition, actives largely listed as inhibitors; 4.4% of 390,000 active; also: potency is read from the fitted curve at half-maximal effect; % is scaled to controls: 0 for no effect and ±100 for the full control effect; nearly all actives have a fitted effect of over 50% in size
KDM4E inh: qHTS Assay for Inhibitors of Human Jumonji Domain Containing 2E (JMJD2E); Lysine-specific demethylase 4E (Homo sapiens), B2RXH2; JMJD2E catalytic domain, FDH-coupled NADH fluorescence (FDH is formaldehyde dehydrogenase); Potency, µM (series often up to 57.1 µM), for the others: top-dose activity change, negative = inhibition, actives largely listed as inhibitors; 1.6% of 230,000 active; AID 2147, 2009; active = well fitted inhibition curve with a large enough effect, not every such curve was filed as active; inconclusive = small, poorly fitted or top-dose-only effect, or another doubt; inactive = no such curve, though single readings can be large or run the other way;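 also: potency is read from the fitted curve at half-maximal effect; 0% = wells with enzyme and -100% = buffer wells without enzyme; nearly all actives have a fitted effect of over 50% in size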
PI5P4Ka inh: qHTS for Inhibitors of phosphatidylinositol 5-phosphate 4-kinase (PI5P4K); Phosphatidylinositol 5-phosphate 4-kinase type-2 alpha (Homo sapiens), P48426; AID 652105, 2013; PI5P4Kalpha enzyme, ADP-Glo luminescence, 60 min; active compounds read low; max response, %; 1.2% of 330,000 active; active = max response of -50% or lower; inconclusive = between -30% and -50%; inactive = -30% or higher; also: value at the top dose of about 77 µM; % is scaled to controls: 0 for no effect and ±100 for the full control effect
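PI5P4Kalpha ADP-Glo assay; 5 microM ATP final; 60 min RT reaction; HEPES pH 7.4/EGTA/CHAPS, 5% DMSO; controls lacking substrate or enzyme; luminescent end-point.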
BAZ2B block: qHTS Assay for Inhibitors of BAZ2B | 4.4% of 360,000 active | Bromodomain adjacent to zinc finger domain protein 2B (Homo sapiens), Q9UIF8 | Potency, µM (titrated, usually from 114 µM), for inactives: top-dose activity change, negative = inhibition, actives largely listed as inhibitors | AlphaScreen BAZ2B-H3K14Ac peptide displacement; also: potency is read from the fitted curve at half-maximal effect; % is scaled to controls: 0 for no effect and ±100 for the full control effect; nearly all actives have a fitted effect of over 60% in size
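Compounds, titrated to a top concentration of 110 uM, were incubated 30 min at room temperature with preformed BAZ2B/acetyl-K14 H3 peptide complex (50 nM each). Proximity signal was measured by AlphaScreen after 20 min with beads.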
Numbers without * were called inactive; ? = inconclusive; . = no result shown; ! = not active in a repeat; [ ] = dose if it differs, or a comment. Unless noted, calls follow the shape of the dose curve; as a rule, active = well fitted inhibition curve with a large enough effect; inconclusive = small, poorly fitted or top-dose-only effect; inactive = no such curve, though single readings can be large or run the other way.

SMILES	HP1b binding inh	L3MBTL1 inh	JMJD2A Tudor inh	KDM4E inh	PI5P4Ka inh	BAZ2B block
CC(C(=O)N(C)C1CCS(=O)(=O)C1)N1C(=O)/C(=C/c2ccc(F)cc2)SC1=S (stereo unspecified)	-14%	.	-32%	.	?	?
Cc1ccc(-c2nc(NC(=O)CSc3cc(C)c4ccccc4n3)ns2)cc1	-14%	6%	?	9%	0	10µM*!
CSc1nc(O)c(C(c2ccc(F)cc2)c2c(O)nc(SC)[nH]c2=O)c(=O)[nH]1	52%	.	-3%	.	-14	.
COCCCNC(=O)c1ccc2c3c(onc13)-c1ccccc1C2=O	?	-25%	50µM*	?	-7	20µM*
COc1ccc(-c2cn[nH]c2-c2ccc(OCc3ccc([N+](=O)[O-])cc3)cc2O)cc1OC	5%	.	?	-12%	4	-28%
COc1cc(C2c3cc4c(cc3OC(N3CCCCC3)C2C)OCO4)cc(OC)c1O (stereo unspecified)	18%	.	-14%	.	16	.
O=C(O)C(Cc1ccccc1)N1C(=O)c2c(Cl)c(Cl)c(Cl)c(Cl)c2C1=O (stereo unspecified)	-4%	.	89µM*	.	-7	.
O=C1c2ccccc2NC(c2ccco2)N1O (stereo unspecified)	51%	-1%[11.4 µM]	-18%	?	3	-7%
Cc1ccc(S(=O)(=O)N/N=C2/CCCCC2C2CCCCC2)cc1[N+](=O)[O-] (stereo unspecified)	?	-5%	28µM*	0%	-11	-2%
COc1ccc(C(=O)CC(=O)c2ccccc2)cc1	269%	.	158%	.	5	.
COc1ccc(S(=O)(=O)Nc2c(C(=O)O)[nH]c3ccc(OC)cc23)c(OC)c1	45µM*	.	18µM*	.	-6	45µM*
CCOC(=O)C1CCN(Cc2cccc(Oc3ccc(Cl)cc3)c2)CC1	-30%	10%	28µM*	.	2	?
CCC1=NN2C(=N)/C(=C/c3ccc(OS(=O)(=O)c4ccc(C)cc4)c(OC)c3)C(=O)N=C2S1	-17%	.	-30%	.	-16	-2%
NS(=O)(=O)c1ccc(NC(=O)COC(=O)c2cc(Cl)ccc2[N+](=O)[O-])cc1	8%	.	-14%	6%	-15	-15%
COC(=O)Cn1cc(/C=C/c2cc[n+](C)cc2)c2ccccc21	11%	-5%	?	.	-7	45µM*
CCCCC(=O)Nc1nnc(C2=COCCO2)o1	-1%	-10%	-2%	-6%	-4	?
O=C(CCl)Nc1cccc(S(=O)(=O)NC2=NCCCCC2)c1	37%	0%	-3%	.	0	.
N#Cc1c(N)nc2c(c1-c1ccc(Br)s1)CCCC2	49%	4%	-6%	0%	0	0%
COc1ccc(S(=O)(=O)N2CCN(CC3CC=CCC3)CC2)cc1 (stereo unspecified)	27%	.	-13%	.	-4	3%
CCC(C)NCCCOc1c(C)cc(C)cc1Br (stereo unspecified)	-36%	-4%	?	0%	-4	79µM*
Clc1ccc(Cl)c(OCCN2CCCC2)c1	?	-1%	32µM*	.	0	?
O=Cc1ccc2ccc3cccnc3c2n1	48%	.	63µM*	.	-19	?
COc1ccc(N2C(=O)C3CC(C)=C(C)CC3C2=O)c(OC)c1 (stereo unspecified)	54%	.	-12%	-3%	1	-5%
O=S(=O)(c1ccc(Cl)s1)N1CCN(C/C=C/c2ccccc2)CC1	?	-1%	1µM*	?	12	?
Cc1nn(Cc2ccc(F)cc2)c2sc(C(=O)Nc3ccc(N4CCOCC4)cc3N3CCOCC3)cc12	?	-30%	?	?	7	40µM*
CCOc1ccc(NC(=S)NNc2ccnc3cc(Cl)ccc23)cc1	11µM*	-30%	22µM*	-8%	3	?

Source: PubChem BioAssay
